A selection: hits, their analogues and other compounds. The true share with any hit is near 2.8%.
ATXN2 expr inh = Primary qHTS for Inhibitors of ATXN expression; Potency, µM (highest dose often 57 µM), inactives show at the highest dose activity change, negative = inhibition, most hits filed as inhibitors; HEK-293 ATXN2-luciferase reporter, luminescence, 24 h; hit rate 0.72% among 360,000; also: % is scaled to controls: 0 for no effect and ±100 for the full control effect; nearly all actives have a fitted effect of over 55% in size
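ATXN2-luciferase reporter cells (luciferase flanked by upstream and downstream ATXN2 gene portions) were treated 24 h at 37 °C with compounds at up to 57 uM. SteadyGlo luminescence gave expression; GF-AFC fluorescence gave viability.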
HTT aggregate = qHTS Multiplex Assay to Identify Dual Action Probes in a Cell Model of Huntington: Aggregate Formation (GFP). PC12 HttQ103-GFP aggregates, Acumen cytometry, 40 h. Potency, µM (doses to about 46.1 µM), inactives show at the highest dose activity change, negative = inhibition, actives largely listed as inhibitors. hit rate 1.1% among 220,000. AID 1688, 2009; also: % is scaled to controls: 0 for no effect and ±100 for the full control effect; nearly all actives have a fitted effect of over 60% in size
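PC12/HTTQ103-GFP, ecdysone-inducible; teb 100 nM; cpd qHTS titration; GFP aggregates read on laser cytometer, Ex 488/Em 500-530 nm.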
S2 tox = Viability Counterscreen for Primary qHTS for Inhibitors of ATXN expression | Potency, µM (titrated, usually from 56.7 µM), usual class: cytotoxic | hit rate 0.49% among 400,000 | S2 cells (HEK-293 line with an ATXN2-luciferase reporter) viability, CellTiter-Fluor protease fluorescence, 24 h | AID 651635, 2014; also: nearly all actives have a fitted effect of over 40% in size
HepG2 viability = qHTS for Inhibitors of TGF-b: Cytotox Counterscreen. hit rate 0.76% among 410,000. AID 588856, 2011. HepG2 CAGA-GFP viability, ATP luminescence, 18 h. Potency, µM (series often up to 46.1 µM), for the others: top-dose activity change, negative = cytotoxicity, most hits filed as cytotoxic
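CellTiter-Glo luminescence gave cytotoxicity after 18 hours at 37 degrees C. The cells were HepG2 CAGA-GFP in 1% FBS DMEM, stimulated with 500 pg/mL TGF-beta after compound addition. %Activity was normalised to no-cell wells (complete cell-killing) and DMSO (no toxicity), and curves were fitted and classified.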
TGFb inhibitor = qHTS for Inhibitors of TGF-b; HepG2 CAGA-GFP TGF-b/SMAD3 reporter, GFP fluorescence, 18 h; TGF-beta stimulated, 500 pg/mL final; Potency, µM (series often up to 46.1 µM), without a hit: top-dose activity, negative = inhibition, hits mostly inhibitors; hit rate 1.2% among 410,000; also: % is scaled to controls: 0 for no effect and ±100 for the full control effect; nearly all actives have a fitted effect of over 65% in size
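Inhibition of TGF-beta-driven CAGA-GFP reporter expression in HEPG2 cells is measured by cellular GFP fluorescence after 18 h stimulation with 500 pg/mL recombinant TGF-beta in 1% FBS medium at 37 degrees C.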
HTT ATP protect = qHTS Multiplex Assay to Identify Dual Action Probes in a Cell Model of Huntington: Cytoprotection (ATP); PC12 HTT-Q103 induced, cytoprotection, ATP luminescence, 40 h; Potency, µM (top dose mostly 56.4 µM), inactives show cytoprotection (ATP increase), hits mostly activators; hit rate 0.14% among 230,000; AID 1471, 2008; also: % of control where 0% means no effect; nearly all actives have a fitted effect of over 45% in size
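Compounds were screened for protection of PC12 cells against cell death after tebufenozide induction (100 nM final) of mutant Huntingtin exon 1 (Q103) fused to GFP.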
An asterisk follows results filed as active; i = inactive; ? = inconclusive; . = not tested or not shown; [ ] = another dose, or the depositor's remark. Calls follow the shape of the dose curve; as a rule, active = well fitted curve in the direction sought with a large enough effect; inconclusive = small, poorly fitted or top-dose-only effect, or another doubt; inactive = no such curve, though single readings can be large; an effect the other way counts as inactive or inconclusive. Potency is read from the fitted curve at half-maximal effect.

SMILES	ATXN2 expr inh	HTT aggregate	S2 tox	HepG2 viability	TGFb inhibitor	HTT ATP protect
CNS(=O)(=O)c1cccc(C(=O)OCC(=O)c2ccc[nH]2)c1	2%	.	?	1%	4%	.
Cc1cc2ccccc2cn1	.	.	.	-28%	-11%	.
COc1ccc(CNS(=O)(=O)c2cc(C(=O)Nc3cc(Cl)cc(Cl)c3)ccc2F)cc1	.	.	.	10µM*	7.1µM*	.
O=C1[C@H]2[C@H]3[C@H](O)[C@H](O)C/C(=N/OCc4ccccc4)[C@@H]3CC[C@@H]2C(=O)N1C[C@@H]1CCCO1	.	.	.	.	.	-6%[10 µM]
CC(=O)c1ccc(NC(=O)c2cnn3c2NC(=C2CC2)C=C3C(F)F)cc1	.	.	.	14%	5%	.
CCCc1ccc(OCC(=O)N2CCN(C(=O)COc3ccc(CCC)cc3OC)CC2)c(OC)c1	-2%	.	i	.	.	.
C[C@H](NC(=O)C(C#N)=Cc1cccc(Br)n1)c1ccccc1	22µM*	.	.	.	.	.
CC(C)CCNC(=O)Nc1ccc2c(c1)N(C)C(=O)c1ccccc1S2	?	.	35µM*	-60%	22µM*	.
O=C(CCN1CCN(c2ccccc2F)CC1)c1ccc(Br)cc1	4%	8%	i	16µM*	?	-31%
O=C1CC(c2cc(Br)ccc2F)c2cc3c(cc2N1)CCC3 (stereo unspecified)	?	16%	4.5µM*	4%	-4%	-86%
CCOc1ccc(Nc2nc(N)nc(CCl)n2)cc1	?	?	?	-61%	11µM*	-20%[10 µM]
Cc1cnc(C)c(-c2cccc3c2OC(CNC(=O)/C=C/c2ccc(F)c(F)c2)C3)n1 (stereo unspecified)	.	.	i	.	.	.
CC(NNC(=S)N1CCCCCC1)c1ccc2ccccc2n1 (stereo unspecified)	8.9µM*	.	.	-14%	?	.
Cc1nc2ccccc2oc1=O	.	.	.	.	.	14%
COC(=O)c1ccc(C(=O)NCC2Cc3cccc(-c4ccc(C(=O)OC)cn4)c3O2)cc1 (stereo unspecified)	.	.	i	.	.	.
O=C(c1cc(COc2cccc(C(F)(F)F)c2)on1)N1CCC(c2ccncc2)CC1	14µM*	.	?	-43%	?	.
Cc1nnc(N/N=C/c2cc(C)n(-c3ccc(F)cc3)c2C)n1N	1%	12%	i	-104%	14µM*	0%[10 µM]
O=C(Nc1nc2ccc(F)cc2s1)C1=COCCO1	?	.	i	-52%	0%	.
CN(C)CCCNC(=O)C[C@H]1C[C@H](C(=O)N2CCCCC2)[C@@]2(C)c3[nH]c4cc(-c5ccco5)ccc4c3CCN2C1=O	-21%	.	?	-86%	?	.
CCCCC(=O)N1C/C=C\C(c2ccc(OC)cc2)N(Cc2ccc(F)cc2)C(=O)C1Cc1ccccc1 (stereo unspecified)	.	.	.	-20%	?	.
Cc1ccccc1OCc1nc(-c2ccc(NC(=O)c3ccc4c(c3)OCO4)cc2)no1	?	11%	?	20µM*	?	-57%
Cc1ccc2c(CNCc3cccs3)c(C(=O)O)n(Cc3ccc(F)cc3)c2c1	-20%	.	?	-50%	?	.
